Shown are actives, neighbours in structure and some others; about 5.1% of the full set was active somewhere.
MPTP inh: blocks calcium-induced mitochondrial swelling. isolated mouse mitochondria, Ca2+ swelling absorbance, 30 min. 360,000 tested, 1.4% active. inhibition, % at 10 µM;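 active = inhibition of 50% or more, scaled per plate between neutral and stimulator controls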
NR3A LBD binder: NR3A (human) ligand-binding domain modulation; NR3A LBD differential scanning fluorimetry, Tm shift; 0% = protein alone, 100% = glycine-bound protein; Tm shift relative to glycine control, % at 25 µM; 340,000 tested, 2.5% active; AID 1259313;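 active = melting temperature shift of at least 10% of the positive control shift, at one fixed dose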
TMEM16A act: activates or potentiates the mouse TMEM16A chloride channel | HEK293 TMEM16A/YFP-H148Q/I152L, iodide quench fluorescence; hits give low values | B-score at 10 µM | 340,000 tested, 0.3% active | AID 623877;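 active = fluorescence-ratio B-score plate-corrected deviation score at least 3 library SD below zero, with starting fluorescence score within 5 deviations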;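 note: channel opened by trigger with iodide after compound preincubation; score built on the fluorescence ratio of max minus min over baseline; more negative score means more quench and so TMEM16A activation or potentiation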
Target sequence (Q8BHY3 whole entry, looked up): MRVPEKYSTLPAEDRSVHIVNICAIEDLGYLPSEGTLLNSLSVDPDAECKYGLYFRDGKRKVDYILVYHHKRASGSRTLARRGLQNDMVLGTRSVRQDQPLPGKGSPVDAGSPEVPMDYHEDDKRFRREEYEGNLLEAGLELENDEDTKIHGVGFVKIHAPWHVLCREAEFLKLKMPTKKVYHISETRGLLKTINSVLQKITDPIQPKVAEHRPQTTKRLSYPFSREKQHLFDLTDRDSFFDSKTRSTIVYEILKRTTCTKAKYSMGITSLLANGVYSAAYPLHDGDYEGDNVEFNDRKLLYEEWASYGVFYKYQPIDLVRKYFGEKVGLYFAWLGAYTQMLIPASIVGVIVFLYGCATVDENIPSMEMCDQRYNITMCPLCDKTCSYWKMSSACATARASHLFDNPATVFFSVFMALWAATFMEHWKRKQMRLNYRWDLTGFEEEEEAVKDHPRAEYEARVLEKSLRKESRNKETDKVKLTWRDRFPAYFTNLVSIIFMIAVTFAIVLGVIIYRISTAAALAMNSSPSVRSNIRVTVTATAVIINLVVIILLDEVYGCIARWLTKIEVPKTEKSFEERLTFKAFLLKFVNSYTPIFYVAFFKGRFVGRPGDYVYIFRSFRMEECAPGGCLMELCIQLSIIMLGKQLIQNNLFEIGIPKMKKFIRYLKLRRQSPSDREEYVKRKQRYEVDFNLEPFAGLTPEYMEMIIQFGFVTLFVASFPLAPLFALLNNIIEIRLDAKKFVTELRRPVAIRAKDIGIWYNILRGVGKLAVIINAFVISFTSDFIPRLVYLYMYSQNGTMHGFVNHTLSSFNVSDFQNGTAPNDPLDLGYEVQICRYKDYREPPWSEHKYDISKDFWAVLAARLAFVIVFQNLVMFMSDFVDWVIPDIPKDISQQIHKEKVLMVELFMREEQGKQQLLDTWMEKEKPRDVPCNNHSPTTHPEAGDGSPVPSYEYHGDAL
CRFBP-R2 agonist: CRF-BP/CRF-R2 complex agonism. 350,000 tested, 0.46% active. HEK293 CRF-R2/CRF-BP, calcium dye fluorescence (FLIPR); percent of saturating CRF peptide response. AID 588473. activation, % at 13.2 µM;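 active = activation of at least 50%, plus an integration ratio under a set limit after plate pattern correction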
CRFR2-BP antag: antagonists of CRF-binding protein/CRF-R2 receptor complex. 350,000 tested, 0.59% active. HEK293 CRF-R2/CRF-BP, CRF-induced calcium fluorescence. inhibition, % at 11.8 µM;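 active = inhibition of the ligand-induced calcium signal above about 50% at the single tested concentration, limit read from the data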
TMEM16A inh: inhibitors of mouse TMEM16A calcium-activated chloride channel; Q8BHY3; HEK293 TMEM16A/YFP iodide influx fluorescence, ionomycin; normalized B-score (activity score, 25-100; higher = stronger inhibition) at 10 µM; 310,000 tested, 1.2% active;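 active = ratio plate-corrected score three or more library SD toward inhibition, starting fluorescence score within five deviations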;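 note: score derived from kinetic fluorescence span divided by baseline fluorescence per well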
MPTP counter: mitochondrial membrane potential, counter-screen; isolated mitochondria, Rhodamine 123 fluorescence; shares compounds with MPTP inh; inhibition, % at 10 µM; 5,000 tested, 78% active; in the data active = inhibition above about 22%
MPTP abs DR: MPTP inhibition, dose response swelling confirmation; shares compounds with MPTP inh; isolated mitochondria swelling, absorbance; 780 tested, 58% active; IC50, µM; in the data active = IC50 below about 20 µM
MPTP cs DR: counter-screen for mitochondrial permeability transition pore inhibitors, dose response; shares compounds with MPTP inh; isolated mitochondria counterscreen, fluorescence read-out; IC50, µM; 780 tested, 49% active; AID 651564; in the data active = IC50 below about 80 µM
A number is an active result; i = inactive; nt = not tested or not shown.

SMILES | MPTP inh | NR3A LBD binder | TMEM16A act | CRFBP-R2 agonist | CRFR2-BP antag | TMEM16A inh | MPTP counter | others
CC1CCCN(C(=S)SCC(=O)c2cc(Br)cc(Br)c2O)C1 (stereo unspecified) | 59 | i | i | i | i | i | 32
Cc1c(CC(=O)Nc2ccc(Cl)cc2)sc2ccc(Cl)cc12 | 88 | 28 | i | i | i | i | 91
CC(Cc1cccs1)NC(=O)Nc1ccc([N+](=O)[O-])cc1 (stereo unspecified) | 86 | i | i | i | i | i | 91
Brc1ccc2ncnc(NCc3ccco3)c2c1 | i | i | i | i | i | i | nt
Cc1ccc(C)c(N(CC(=O)NC2CCCCC2)C(=O)CNC(=O)c2ccco2)c1 | i | i | i | i | i | i | nt
NS(=O)(=O)c1ccc(CCNCc2cc(Br)ccc2OCc2ccccc2)cc1 | 66 | i | i | i | i | 100 | 52
Fc1ccc(CNC(=S)Nc2ccc(Cl)cc2)cc1 | 65.2 | i | i | i | i | i | 95.4
COc1ccc2c(c1)CCC(=O)[C@H](O)C[C@H](c1ccccc1)OC2=O | i | nt | nt | nt | nt | nt | nt
COc1cc(S(=O)(=O)NC2CCCCC2C)ccc1F (stereo unspecified) | i | i | i | i | i | i | nt
COC(=O)c1ccc(CSc2ccccc2NC(=S)Nc2cccc(C(F)(F)F)c2)o1 | 86 | nt | nt | i | i | nt | 90
S=C(NCCC(c1ccccc1)c1ccccc1)Nc1cccc(Cl)c1 | 97.5 | 15.8 | i | i | i | i | 87.3
FC(F)Sc1nc2ccccc2[nH]1 | i | i | i | i | i | i | nt
CC(=O)c1ccc(NC(=S)N2CCC(Cc3ccccc3)CC2)cc1 | 61 | i | i | i | i | i | 44
COc1ccc(C(=O)Nc2ccc(-c3cn4ccsc4n3)cc2)cc1S(=O)(=O)N1CCOCC1 | 58 | 27 | i | i | i | i | i | MPTP abs DR=i;MPTP cs DR=i
CCNC(=O)C1(C)CCN(C(=O)c2ccccc2OC(F)(F)F)C1 (stereo unspecified) | i | nt | nt | nt | nt | nt | nt
CC(=O)N/C(=C\c1ccccc1)C(=O)OCCCOC(=O)/C(=C/c1ccccc1)NC(C)=O | i | i | i | i | i | i | nt
CCC1CCCCN1C(=O)CSc1nnc(CNC(=O)c2c(F)cccc2Cl)o1 (stereo unspecified) | i | i | i | i | i | i | nt
Nc1ccc2nc(-c3ccccc3)[nH]c2c1 | i | i | i | i | i | i | nt
CCOc1ccc(-c2csc(/C(C#N)=C\c3ccc(O)c([N+](=O)[O-])c3)n2)cc1 | 73 | i | i | i | i | i | 70
O=C1c2cccc3cccc(c23)C(=O)N1OS(=O)(=O)c1ccc(Cl)cc1 | i | i | i | i | i | i | nt
CCc1cccc(NC(=O)C2CCCN(S(=O)(=O)c3cccs3)C2)c1 (stereo unspecified) | i | i | i | i | i | i | nt
N#CCCCCn1ccc(NC(=O)c2ccc(Cl)cc2O)n1 | i | i | i | i | i | i | nt
Cc1nnc(SCC(=O)N(CC(C)C)c2c(N)n(Cc3ccccc3)c(=O)[nH]c2=O)n1N | i | i | i | i | i | i | nt
Nc1ccccc1-c1ccccc1N | i | i | i | i | i | i | nt
COc1ccc2cc1Oc1ccc(cc1)C[C@H]1c3c(cc(OC)c4c3Oc3c(ccc5c3[C@H](C2)N(C)CC5)O4)CCN1C | 90 | i | i | i | i | nt | i
S=C(Nc1ccc(Oc2ccc(NC(=S)NC3CCCCC3)cc2)cc1)NC1CCCCC1 | 70 | 32 | i | i | i | i | 52
O=C(/C=C/c1cccc(F)c1)Nc1ccc(S(=O)(=O)Nc2ncccn2)cc1 | i | i | i | i | i | i | nt
S=C(Nc1ccc(Cl)cc1)Nc1ccc2c(c1)OCCO2 | 50.3 | i | i | i | i | i | 98.6

Assay outcomes (PubChem)
